A short description of assay [1]: NCI Yeast Anticancer Drug Screen. Data for the rad50 strain (AID 155).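 Note: 0% = growth of vehicle-only cultures of the same strain.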 The conditions noted are these: S. cerevisiae rad50 strain growth inhibition; at 50.0 µM; hits give high values. The procedure, abridged:
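Relative growth inhibition (compound vs vehicle) was measured in yeast with a defined repair-gene alteration.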

Assay [2] can be described thus: NCI Yeast Anticancer Drug Screen. Data for the mec2-1 strain (AID 157). The conditions noted are these: S. cerevisiae mec2-1 strain, at 50.0 µM, hits give high values. An outline of the steps: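 Using mec2-1 yeast: add compound, measure growth, express inhibition versus vehicle-treated cultures.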
Assay [3] is described as follows: NCI Yeast Anticancer Drug Screen. Data for the sgs1 mgt1 strain (AID 161).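 Note: 0% = growth of cultures given vehicle only.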 The settings on record: S. cerevisiae sgs1 mgt1 strain, at 50.0 µM, hits give high values. An outline of the steps: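 This yeast growth screen uses a strain with defined DNA-repair lesions; compound-treated growth is compared with vehicle-treated growth.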
The nature of assay [4]: NCI Yeast Anticancer Drug Screen. Data for the cln2 rad14 strain (AID 165).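 Note: 0% = growth equal to vehicle treated cultures.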 The conditions noted are these: S. cerevisiae cln2 rad14 strain, at 50.0 µM, hits give high values. The procedure, abridged:
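Yeast strain cln2 rad14, bearing defects in cell cycle control and DNA repair, serves as the test system; values reflect growth inhibition compared with vehicle.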

A short description of assay [5]: NCI Yeast Anticancer Drug Screen. Data for the bub3 strain (AID 167). The conditions noted are these: S. cerevisiae bub3 mutant strain, at 50.0 µM, hits give high values. The procedure, abridged: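 Screening used yeast with an engineered genetic alteration affecting cell cycle control. Compound-exposed cultures were compared with vehicle cultures, and reduced growth was taken as inhibition.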

Assay [6] in a line: NCI Yeast Anticancer Drug Screen. Data for the mlh1 rad18 strain (AID 175). The settings on record: S. cerevisiae mlh1 rad18 strain growth inhibition; at 50.0 µM; hits give high values. An outline of the steps:
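Steps: expose repair-defective yeast to compound; measure growth; express inhibition against vehicle-treated controls.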

This note sets out measurements from PubChem BioAssay (NCI).

This is part of a sample that, as a whole, favours compounds with a hit. Of some 79,000 tested, about 15% had one in any assay. Values without a mark were called inactive. Activity calls are given as the source filed them. Cut-off read from the data, not from the text of the source: active = growth inhibition above about 70%; inactive = the rest.

Consider `O=C(O)/C1=C/CCC(C(=O)O)CCC1` (stereo unspecified), for which the growth inhibition in assay [1] is -4.15%; in assay [2] it was -1.95%; in assay [3] it was -7.35%; in assay [4], -44.6%; in assay [5], -12.5%; in assay [6], 22.9%.
Take `O=C(O)c1ccc(O)c(Cl)c1`: the growth inhibition in assay [1] was 14.2%; in assay [2], 5.8%; in assay [3], -7.85%; in assay [4], -22.2%; in assay [5], 9.25%; in assay [6] it was 25.4%.
On to `CC(=O)n1c(=O)c2cc3c(=O)n(-c4cccc(C#N)c4)c(=O)c3cc2c1=O`, for which the growth inhibition is -25.4% in assay [1]; -19.4% in assay [2]; 9.65% in assay [3]; 7.65% in assay [4]; 4.8% in assay [5]; -9.65% in assay [6].
Regarding `CCCOC(=O)Nc1cccc2ccccc12`, the growth inhibition in assay [1] was 0.65%; in assay [2], -9.3%; in assay [3] it was 12.5%; in assay [4], -62.4%; in assay [5], -21.8%; in assay [6], -17.2%.
In the case of `COc1ccc2nccc(CO)c2c1`, the growth inhibition was 4.95% in assay [1]; -3.4% in assay [2]; -0.8% in assay [3]; -33.2% in assay [4]; 5.7% in assay [5]; 0.75% in assay [6].
For the molecule `O=C(O)CC(c1ccccc1Cl)C(CC(=O)O)c1ccccc1Cl` (stereo unspecified), the growth inhibition in assay [1] was 5.55%; in assay [2] it was -1.55%; in assay [3], -2.55%; in assay [4], 11.6%; in assay [5], -1.05%; in assay [6], 3.4%.
Consider `CCOc1cccc(N(CC)CC)c1`, for which the growth inhibition in assay [1] was 33.9%; in assay [2], 2.05%; in assay [3], -20%; in assay [4] it was -64.5%; in assay [5] it was -14.2%; in assay [6], 13.4%.
On to `CC1(C)OCC(C(O)C2OC(C)(C)OC2/C=N\O)O1` (stereo unspecified), for which the growth inhibition in assay [1] was -3.9%; in assay [2], -18%; in assay [3], -0.2%; in assay [4] it was -0.5%; in assay [5] it was -1.45%; in assay [6], -17%.
Turning to `Cc1ccc(S(=O)(=O)/N=C/[N-][n+]2cccc(C)c2)cc1`, the growth inhibition in assay [1] is 3.6%; in assay [2] it was 8.8%; in assay [3], 4.4%; in assay [4] it was -14.6%; in assay [5] it was 0.45%; in assay [6] it was -4.2%.
As for `CC(=O)c1ccc(OCc2ccccc2)c(OCc2ccccc2)c1`, the growth inhibition in assay [1] was 2.45%; in assay [2] it was 0.8%; in assay [3] it was 22.8%; in assay [4], 10.9%; in assay [5], 22.1%; in assay [6], 11.2%.
In the case of `CCCCCCC(=O)/C=C/c1ccccc1Cl`, the growth inhibition in assay [1] was -12.2%; in assay [2], -29.6%; in assay [3] it was -1.35%; in assay [4] it was 10.3%; in assay [5], 15.1%; in assay [6], 10.1%.
Consider `COc1cc(C(c2cc3c(cc2O)OCO3)N2CCCC2)cc(OC)c1OC` (stereo unspecified), for which the growth inhibition in assay [1] is -13.2%; in assay [2], 17.9%; in assay [3] it was -13.9%; in assay [4], 13%; in assay [5], -5.3%; in assay [6] it was -7.85%.
With `Cc1cnc(Sc2ncccn2)c([N+](=O)[O-])c1`, the growth inhibition in assay [1] is -7.05%; in assay [2], -15%; in assay [3], -2.1%; in assay [4] it was -28.4%; in assay [5] it was -31.1%; in assay [6], -17.9%.
Regarding `NC(=O)N/N=C1/C=C2CCCCC2CC1` (stereo unspecified), the growth inhibition is 6.8% in assay [1]; 0.35% in assay [2]; -1% in assay [3]; 10.8% in assay [4]; -16.4% in assay [5]; 10.2% in assay [6].
Turning to `O=S(=O)(O)CCNC(=S)C(=S)NCCS(=O)(=O)O`, the growth inhibition in assay [1] is 29.1%; in assay [2] it was 14.2%; in assay [3], 7.75%; in assay [4], 6.2%; in assay [5], 8.7%; in assay [6], 5.7%.
On to `CC1=C(C(=O)Nc2ccccc2)C(c2ccc(C3C(C(=O)Nc4ccccc4)=C(C)NC(C)=C3C(=O)Nc3ccccc3)cc2)C(C(=O)Nc2ccccc2)=C(C)N1`, for which the growth inhibition in assay [1] is 70% (active); in assay [2], 71.6% (active); in assay [3], 53%; in assay [4], 41.5%; in assay [5], 82.5% (active); in assay [6], 84.8% (active).
Turning to `O=[N+]([O-])c1ccc(-c2nc3ccncc3[nH]2)cc1`, the growth inhibition in assay [1] was -22.6%; in assay [2] it was -7.4%; in assay [3], -15.2%; in assay [4], -21.6%; in assay [5], -6.85%; in assay [6], -12.6%.
`O=C1C=C(NCCc2ccccc2)c2ccccc2C1=O`: the growth inhibition was 38.5% in assay [1]; -8.6% in assay [2]; 16.6% in assay [3]; 9.15% in assay [4]; 40.4% in assay [5]; -5.1% in assay [6].
With `CC1=NN(c2cccc([N+](=O)[O-])c2)C(=O)C1`, the growth inhibition is 13.9% in assay [1]; -25% in assay [2]; 10.7% in assay [3]; -5.7% in assay [4]; 16.8% in assay [5]; 32.6% in assay [6].
`O=C(NI1OC(=O)c2ccccc21)c1ccc(Cl)cc1`: the growth inhibition in assay [1] was -9%; in assay [2] it was 6.05%; in assay [3], -38%; in assay [4] it was -17.5%; in assay [5] it was -33.6%; in assay [6], -5.6%.
In the case of `CC1(C)CC[C@]2(C(=O)O)CC[C@]3(C)C(=CC[C@@H]4[C@@]5(C)CC[C@H](OC6OC(CO)C(O)C(O)C6OC6OC(CO)C(O)C(O)C6O)C(C)(C)[C@@H]5CC[C@]43C)[C@@H]2C1` (stereo partly specified), the growth inhibition in assay [1] is 86.8% (active); in assay [2] it was 86.7% (active); in assay [3], 87.1% (active); in assay [4] it was 86.2% (active); in assay [5], 84.3% (active); in assay [6] it was 83.5% (active).
Consider `CSc1nc(SC)c2c(C(N)=S)[nH]nc2n1`, for which the growth inhibition in assay [1] was 23.3%; in assay [2], 20.9%; in assay [3] it was 47%; in assay [4] it was 19.7%; in assay [5], 18.6%; in assay [6] it was 23.6%.
With `COC(=O)C(=O)C(C(=O)C1=NS(=O)(=O)c2cc(S(N)(=O)=O)c(Cl)cc2N1)c1nc2ccc(C(=O)c3ccccc3)cc2[nH]c1=O` (stereo unspecified), the growth inhibition in assay [1] is -9.7%; in assay [2], -18.1%; in assay [3], -18%; in assay [4] it was 6%; in assay [5], -19.9%; in assay [6], -19.2%.
Regarding `CCOC(=O)NC(Nc1ccc(OC(F)(F)F)cc1)(C(F)(F)F)C(F)(F)F`, the growth inhibition is -8.7% in assay [1]; -8.2% in assay [2]; -39.1% in assay [3]; -1.25% in assay [4]; -19.9% in assay [5]; -0.3% in assay [6].
For the molecule `C[C@]12CC[C@H](OC3CCCCO3)CC1=CC[C@@H]1C2CC[C@]2(C)/C(=N/OCCC#N)CCC12` (stereo partly specified), the growth inhibition was 16.9% in assay [1]; 15.2% in assay [2]; -3.85% in assay [3]; -49.4% in assay [4]; 3.3% in assay [5]; 28.1% in assay [6].
For `COc1ccc(-c2cc(C(=O)Nc3cc(Cl)cc(Cl)c3)c3ccccc3n2)cc1`, the growth inhibition is -13.7% in assay [1]; -18.6% in assay [2]; -25.8% in assay [3]; -0.85% in assay [4]; -17.6% in assay [5]; 1.55% in assay [6].
`CC1CC(=O)Nc2ncnc(N)c21` (stereo unspecified): the growth inhibition is -25.1% in assay [1]; -2.45% in assay [2]; 2.3% in assay [3]; -4.7% in assay [4]; 5.3% in assay [5]; -9% in assay [6].
Consider `CC(Cc1ccccc1)NC(=O)c1ccncc1` (stereo unspecified), for which the growth inhibition was 2.5% in assay [1]; 7.45% in assay [2]; -5.4% in assay [3]; -39.7% in assay [4]; -0.85% in assay [5]; 2% in assay [6].
As to `CCOC(=O)N1CCN(Cc2cc(=O)n3cc(C)ccc3n2)CC1`, the growth inhibition in assay [1] is -14.1%; in assay [2] it was -15.5%; in assay [3] it was 11.3%; in assay [4], 16.2%; in assay [5], 5.95%; in assay [6] it was 2.2%.
As to `COc1ccc2[nH]cc(C(=O)C(=O)NC34CC5CC(CC(C5)C3)C4)c2c1`, the growth inhibition in assay [1] is 12.7%; in assay [2], 6%; in assay [3], -5.2%; in assay [4] it was -1.7%; in assay [5], 16.2%; in assay [6], -22.5%.
With `CC(C)(C)c1cc(-c2cc(C(C)(C)C)[nH]n2)n[nH]1`, the growth inhibition in assay [1] is 12.8%; in assay [2] it was 4%; in assay [3], 12.7%; in assay [4] it was 9.05%; in assay [5], 14.2%; in assay [6], 10.3%.
On to `CCOC(=O)c1sc(N)nc1O`, for which the growth inhibition is -5.5% in assay [1]; -0.3% in assay [2]; -3.75% in assay [3]; 5.85% in assay [4]; 6.25% in assay [5]; -8.8% in assay [6].
On to `[Cl][Pt+2][Cl].[NH-]C1CCCC1[NH-]` (stereo unspecified), for which the growth inhibition was 13.8% in assay [1]; 9% in assay [2]; 20.9% in assay [3]; 3.8% in assay [4]; 21.9% in assay [5]; 36.8% in assay [6].
Regarding `CN(C)c1ccc(-c2c(C#N)c(N)[nH]c(=S)c2C#N)cc1`, the growth inhibition in assay [1] is 9.9%; in assay [2], -2.35%; in assay [3], 4.7%; in assay [4], 6.35%; in assay [5], 16.9%; in assay [6], 3.45%.
For `Nc1nc(SCc2ccccc2)c2ncn(C3CC(O)C(CO)O3)c2n1` (stereo unspecified), the growth inhibition in assay [1] was 0.05%; in assay [2], -1.2%; in assay [3] it was 3.1%; in assay [4], -99.5%; in assay [5], -1.45%; in assay [6], -6.15%.
Take `N/N=C1/CCCc2nonc21`: the growth inhibition in assay [1] is -19.7%; in assay [2], -17.1%; in assay [3] it was -29.4%; in assay [4], -22.2%; in assay [5] it was -25.4%; in assay [6], -48.4%.
